Reference: paper PMC7862700, “An all-to-all approach to the identification of sequence-specific readers for epigenetic DNA modifications on cytosine”

Columns and labels:
Assay in all cases: DAPPL (digital affinity profiling via proximity ligation, sequencing); 10 mM Tris-HCl pH 7.5, 50 mM NaCl, 1 mM DTT, 4% glycerol, room temperature, 30 min; GST-TFs on glutathione beads, 16-mer random dsDNA library, 0.1% formaldehyde crosslink after washing; high values mean tight binding
[1] = molecular target: T1, FLI1 (Homo sapiens, UniProt Q01543 1-452); conditions: protein: recombinant; tags: N-terminal GST; dsDNA, one strand shown
T1 sequence: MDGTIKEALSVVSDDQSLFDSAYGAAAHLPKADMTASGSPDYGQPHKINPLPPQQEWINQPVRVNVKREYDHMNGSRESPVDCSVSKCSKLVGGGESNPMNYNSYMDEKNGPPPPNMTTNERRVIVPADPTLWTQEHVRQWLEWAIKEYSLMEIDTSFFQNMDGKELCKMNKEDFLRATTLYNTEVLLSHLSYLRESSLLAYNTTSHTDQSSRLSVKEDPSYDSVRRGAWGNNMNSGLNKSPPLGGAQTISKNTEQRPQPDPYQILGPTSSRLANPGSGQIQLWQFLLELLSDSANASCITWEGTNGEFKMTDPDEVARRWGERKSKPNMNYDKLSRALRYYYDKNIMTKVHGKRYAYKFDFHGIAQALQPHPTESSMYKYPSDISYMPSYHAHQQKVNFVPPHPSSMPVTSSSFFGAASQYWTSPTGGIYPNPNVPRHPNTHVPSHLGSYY
Procedure, shortened: (§1)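 Binding signal is given per hexamer as its read frequency for a factor divided by its frequency in the tag-only sample. GST-fused human transcription factors were expressed in yeast, captured on glutathione beads, barcoded with DNA and pooled with that sample, then incubated with 200 nmole of a 16-mer random double-stranded DNA library in Tris/NaCl/DTT/glycerol buffer for 30 min at room temperature. The pools were then washed, crosslinked, proximity-ligated, amplified by PCR and sequenced on an Illumina NextSeq500.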

[2] = molecular target: T2, ELK1 (Homo sapiens, UniProt P19419 1-428); conditions: protein: recombinant; tags: N-terminal GST; dsDNA, one strand shown
T2 sequence: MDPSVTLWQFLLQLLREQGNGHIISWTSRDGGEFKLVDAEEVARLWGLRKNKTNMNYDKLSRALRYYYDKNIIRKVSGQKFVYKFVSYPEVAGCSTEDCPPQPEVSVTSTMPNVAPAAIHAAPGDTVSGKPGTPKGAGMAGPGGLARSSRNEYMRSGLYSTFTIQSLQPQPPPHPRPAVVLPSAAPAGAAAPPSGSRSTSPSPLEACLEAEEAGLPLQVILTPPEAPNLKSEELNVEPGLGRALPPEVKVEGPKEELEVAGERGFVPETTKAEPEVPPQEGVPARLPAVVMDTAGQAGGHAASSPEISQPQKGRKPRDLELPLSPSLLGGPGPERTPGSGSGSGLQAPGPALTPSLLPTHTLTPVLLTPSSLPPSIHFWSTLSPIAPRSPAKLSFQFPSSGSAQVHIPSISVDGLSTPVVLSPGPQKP
Procedure, shortened: as §1

[3] = molecular target: T3, GABPA (Homo sapiens, UniProt Q06546 1-454); conditions: protein: recombinant; tags: N-terminal GST; dsDNA, one strand shown
T3 sequence: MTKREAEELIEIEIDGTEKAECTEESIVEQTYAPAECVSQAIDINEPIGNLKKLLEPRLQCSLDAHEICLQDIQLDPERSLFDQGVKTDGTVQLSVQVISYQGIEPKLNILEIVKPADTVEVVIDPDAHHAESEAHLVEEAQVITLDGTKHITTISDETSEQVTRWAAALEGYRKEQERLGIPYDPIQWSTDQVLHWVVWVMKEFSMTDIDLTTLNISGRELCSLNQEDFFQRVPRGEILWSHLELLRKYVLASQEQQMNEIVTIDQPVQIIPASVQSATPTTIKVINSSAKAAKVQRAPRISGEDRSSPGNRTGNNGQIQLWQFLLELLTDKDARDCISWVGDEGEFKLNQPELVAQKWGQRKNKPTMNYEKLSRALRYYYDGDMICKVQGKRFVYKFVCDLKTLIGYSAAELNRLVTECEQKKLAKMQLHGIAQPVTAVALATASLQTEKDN
Procedure, shortened: as §1

[4] = molecular target: T4, ERG (Homo sapiens, UniProt P11308 1-479); conditions: protein: recombinant; tags: N-terminal GST; dsDNA, one strand shown
T4 sequence: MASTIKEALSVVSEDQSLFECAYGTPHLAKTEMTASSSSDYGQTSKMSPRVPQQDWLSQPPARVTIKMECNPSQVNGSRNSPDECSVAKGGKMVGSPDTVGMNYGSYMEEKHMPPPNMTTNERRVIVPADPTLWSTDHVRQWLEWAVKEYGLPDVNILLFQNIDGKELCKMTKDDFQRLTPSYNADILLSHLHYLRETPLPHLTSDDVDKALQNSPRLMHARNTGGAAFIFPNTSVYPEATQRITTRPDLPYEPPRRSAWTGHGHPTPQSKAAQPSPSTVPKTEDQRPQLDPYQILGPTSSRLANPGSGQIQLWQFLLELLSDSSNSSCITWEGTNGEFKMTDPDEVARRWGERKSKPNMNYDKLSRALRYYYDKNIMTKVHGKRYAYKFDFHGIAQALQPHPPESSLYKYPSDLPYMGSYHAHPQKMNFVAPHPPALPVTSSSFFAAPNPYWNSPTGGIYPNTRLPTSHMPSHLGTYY
Procedure, shortened: as §1

[5] = molecular target: ELF1 (Homo sapiens, UniProt P32519 1-619); conditions: protein: recombinant; tags: N-terminal GST; dsDNA, one strand shown
ELF1, sequence (P32519 whole entry): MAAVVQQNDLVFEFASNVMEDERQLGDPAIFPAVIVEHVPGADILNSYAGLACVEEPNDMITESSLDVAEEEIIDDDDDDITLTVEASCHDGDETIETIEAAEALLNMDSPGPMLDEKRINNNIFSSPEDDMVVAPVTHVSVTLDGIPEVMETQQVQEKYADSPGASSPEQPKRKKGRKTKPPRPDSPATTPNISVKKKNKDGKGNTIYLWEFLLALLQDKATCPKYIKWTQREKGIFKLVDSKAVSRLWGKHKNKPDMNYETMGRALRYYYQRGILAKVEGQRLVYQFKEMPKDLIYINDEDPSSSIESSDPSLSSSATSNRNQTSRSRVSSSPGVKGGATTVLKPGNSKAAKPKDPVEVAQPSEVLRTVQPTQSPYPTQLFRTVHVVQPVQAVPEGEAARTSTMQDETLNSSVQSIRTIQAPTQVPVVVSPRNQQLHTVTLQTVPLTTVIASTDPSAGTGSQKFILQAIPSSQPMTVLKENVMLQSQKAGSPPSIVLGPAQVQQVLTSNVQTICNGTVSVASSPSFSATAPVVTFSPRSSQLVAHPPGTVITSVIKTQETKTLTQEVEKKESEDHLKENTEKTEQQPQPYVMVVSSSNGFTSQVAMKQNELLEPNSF
Procedure, shortened: as §1

[6] = molecular target: T5, EHF (Homo sapiens, UniProt Q9NZC4 1-300); conditions: protein: recombinant; tags: N-terminal GST; dsDNA, one strand shown
T5 sequence: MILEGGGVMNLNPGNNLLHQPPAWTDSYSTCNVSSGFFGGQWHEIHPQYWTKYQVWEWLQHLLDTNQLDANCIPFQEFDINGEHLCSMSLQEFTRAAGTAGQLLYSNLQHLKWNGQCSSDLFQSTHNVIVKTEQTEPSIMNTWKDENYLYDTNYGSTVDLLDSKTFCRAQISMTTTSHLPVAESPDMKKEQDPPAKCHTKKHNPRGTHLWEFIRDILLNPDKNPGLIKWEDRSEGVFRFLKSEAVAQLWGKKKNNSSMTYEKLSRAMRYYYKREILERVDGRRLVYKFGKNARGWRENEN
Procedure, shortened: as §1

[7] = molecular target: SPI1 (Homo sapiens, UniProt P17947 1-270); conditions: protein: recombinant; tags: N-terminal GST; dsDNA, one strand shown
Procedure, shortened: as §1

[8] = molecular target: SPIB (Homo sapiens, UniProt Q01892 1-262); conditions: protein: recombinant; tags: N-terminal GST; dsDNA, one strand shown
SPIB, sequence (Q01892 whole entry): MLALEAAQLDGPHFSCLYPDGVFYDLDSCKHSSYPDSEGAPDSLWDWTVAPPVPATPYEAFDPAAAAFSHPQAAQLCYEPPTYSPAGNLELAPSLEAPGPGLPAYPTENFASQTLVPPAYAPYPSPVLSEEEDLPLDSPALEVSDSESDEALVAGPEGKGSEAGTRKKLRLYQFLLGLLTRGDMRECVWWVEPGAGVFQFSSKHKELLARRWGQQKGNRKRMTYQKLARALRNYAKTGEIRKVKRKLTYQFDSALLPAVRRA
Procedure, shortened: as §1

[9] = molecular target: T6, ELK3 (Homo sapiens, UniProt P41970 1-407); conditions: protein: recombinant; tags: N-terminal GST; dsDNA, one strand shown
T6 sequence: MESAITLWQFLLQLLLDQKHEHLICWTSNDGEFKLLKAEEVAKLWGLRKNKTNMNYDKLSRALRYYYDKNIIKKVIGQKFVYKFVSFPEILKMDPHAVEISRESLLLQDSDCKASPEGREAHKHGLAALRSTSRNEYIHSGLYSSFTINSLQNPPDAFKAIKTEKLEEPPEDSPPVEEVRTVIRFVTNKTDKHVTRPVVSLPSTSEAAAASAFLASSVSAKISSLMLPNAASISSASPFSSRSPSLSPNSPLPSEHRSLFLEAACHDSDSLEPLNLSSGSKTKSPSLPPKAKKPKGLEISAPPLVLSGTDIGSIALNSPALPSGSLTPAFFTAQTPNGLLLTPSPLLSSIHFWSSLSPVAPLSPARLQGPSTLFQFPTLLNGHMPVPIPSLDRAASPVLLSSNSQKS
Procedure, shortened: as §1

[10] = molecular target: T7, FEV (Homo sapiens, UniProt Q99581 1-238); conditions: protein: recombinant; tags: N-terminal GST; dsDNA, one strand shown
T7 sequence: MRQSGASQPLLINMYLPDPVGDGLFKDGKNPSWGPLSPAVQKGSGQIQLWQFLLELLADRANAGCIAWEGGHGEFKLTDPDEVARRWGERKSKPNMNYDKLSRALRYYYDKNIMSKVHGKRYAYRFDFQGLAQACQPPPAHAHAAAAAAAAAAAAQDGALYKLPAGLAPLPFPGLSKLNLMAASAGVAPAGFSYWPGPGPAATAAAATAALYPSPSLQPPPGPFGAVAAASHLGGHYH
Procedure, shortened: as §1

[11] = molecular target: ETV5 (Homo sapiens, UniProt P41161 1-510); conditions: protein: recombinant; tags: N-terminal GST; dsDNA, one strand shown
ETV5, sequence (P41161 whole entry): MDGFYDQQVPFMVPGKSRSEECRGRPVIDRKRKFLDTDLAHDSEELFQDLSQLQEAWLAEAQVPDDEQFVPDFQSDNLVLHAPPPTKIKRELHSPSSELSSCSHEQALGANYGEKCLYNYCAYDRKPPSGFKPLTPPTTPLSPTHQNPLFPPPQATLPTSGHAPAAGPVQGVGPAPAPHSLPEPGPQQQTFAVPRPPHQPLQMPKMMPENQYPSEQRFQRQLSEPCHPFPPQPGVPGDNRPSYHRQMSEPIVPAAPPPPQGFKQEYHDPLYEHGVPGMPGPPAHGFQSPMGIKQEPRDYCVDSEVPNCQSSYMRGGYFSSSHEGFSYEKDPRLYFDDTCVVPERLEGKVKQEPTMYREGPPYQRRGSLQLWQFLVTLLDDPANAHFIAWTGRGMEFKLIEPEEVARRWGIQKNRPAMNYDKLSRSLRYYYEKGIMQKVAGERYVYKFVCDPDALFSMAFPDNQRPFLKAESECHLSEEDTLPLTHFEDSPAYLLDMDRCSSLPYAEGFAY
Procedure, shortened: as §1

[12] = molecular target: HSF1 (Homo sapiens, UniProt Q00613 1-529); conditions: protein: recombinant; tags: N-terminal GST; chain copies: 3; dsDNA, one strand shown
HSF1, sequence (Q00613 whole entry): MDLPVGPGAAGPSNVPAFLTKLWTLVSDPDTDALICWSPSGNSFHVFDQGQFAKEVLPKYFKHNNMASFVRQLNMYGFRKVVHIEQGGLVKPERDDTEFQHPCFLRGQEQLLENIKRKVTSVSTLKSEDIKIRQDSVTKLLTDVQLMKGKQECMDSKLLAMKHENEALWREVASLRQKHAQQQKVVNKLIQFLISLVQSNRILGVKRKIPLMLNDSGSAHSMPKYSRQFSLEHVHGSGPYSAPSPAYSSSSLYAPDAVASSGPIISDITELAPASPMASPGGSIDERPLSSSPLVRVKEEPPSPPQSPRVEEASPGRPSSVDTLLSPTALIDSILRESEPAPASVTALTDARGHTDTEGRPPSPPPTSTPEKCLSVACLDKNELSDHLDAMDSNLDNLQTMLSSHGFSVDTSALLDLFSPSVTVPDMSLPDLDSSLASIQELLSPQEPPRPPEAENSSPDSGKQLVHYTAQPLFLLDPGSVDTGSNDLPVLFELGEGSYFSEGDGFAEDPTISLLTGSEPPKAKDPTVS
Procedure, shortened: as §1

[13] = molecular target: T8, SPIC (Homo sapiens, UniProt Q8N5J4 1-248); conditions: protein: recombinant; tags: N-terminal GST; dsDNA, one strand shown
T8 sequence: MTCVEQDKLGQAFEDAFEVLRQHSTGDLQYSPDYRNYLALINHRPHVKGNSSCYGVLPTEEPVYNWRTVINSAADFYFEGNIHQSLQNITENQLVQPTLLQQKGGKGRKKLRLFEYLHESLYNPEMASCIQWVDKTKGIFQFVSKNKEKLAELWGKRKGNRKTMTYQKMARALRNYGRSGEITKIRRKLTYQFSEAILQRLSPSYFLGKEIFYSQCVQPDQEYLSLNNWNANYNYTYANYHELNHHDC
Procedure, shortened: as §1

[14] = molecular target: ELF4 (Homo sapiens, UniProt Q99607 1-663); conditions: protein: recombinant; tags: N-terminal GST; dsDNA, one strand shown
ELF4, sequence (Q99607 whole entry): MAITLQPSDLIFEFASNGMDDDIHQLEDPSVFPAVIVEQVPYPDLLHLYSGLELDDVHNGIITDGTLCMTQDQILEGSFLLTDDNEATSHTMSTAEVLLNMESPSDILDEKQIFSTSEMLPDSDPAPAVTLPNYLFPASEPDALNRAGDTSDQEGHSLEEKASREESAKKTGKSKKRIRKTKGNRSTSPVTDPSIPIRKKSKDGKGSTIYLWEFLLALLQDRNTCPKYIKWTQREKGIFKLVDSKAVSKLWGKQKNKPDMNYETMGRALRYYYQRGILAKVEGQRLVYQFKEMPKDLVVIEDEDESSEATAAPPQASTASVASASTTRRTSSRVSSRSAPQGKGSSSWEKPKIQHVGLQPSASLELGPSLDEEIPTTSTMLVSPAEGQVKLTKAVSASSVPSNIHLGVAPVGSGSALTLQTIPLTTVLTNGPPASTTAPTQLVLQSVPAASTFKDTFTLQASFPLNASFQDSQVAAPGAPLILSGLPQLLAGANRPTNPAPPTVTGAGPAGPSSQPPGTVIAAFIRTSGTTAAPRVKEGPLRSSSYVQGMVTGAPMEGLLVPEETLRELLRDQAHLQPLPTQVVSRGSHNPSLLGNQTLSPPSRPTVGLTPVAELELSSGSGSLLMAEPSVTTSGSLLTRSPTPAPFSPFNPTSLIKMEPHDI
Procedure, shortened: as §1

[15] = molecular target: T9, ELK4 (Homo sapiens, UniProt P28324-2 1-405); conditions: protein: recombinant; tags: N-terminal GST; dsDNA, one strand shown
T9 sequence: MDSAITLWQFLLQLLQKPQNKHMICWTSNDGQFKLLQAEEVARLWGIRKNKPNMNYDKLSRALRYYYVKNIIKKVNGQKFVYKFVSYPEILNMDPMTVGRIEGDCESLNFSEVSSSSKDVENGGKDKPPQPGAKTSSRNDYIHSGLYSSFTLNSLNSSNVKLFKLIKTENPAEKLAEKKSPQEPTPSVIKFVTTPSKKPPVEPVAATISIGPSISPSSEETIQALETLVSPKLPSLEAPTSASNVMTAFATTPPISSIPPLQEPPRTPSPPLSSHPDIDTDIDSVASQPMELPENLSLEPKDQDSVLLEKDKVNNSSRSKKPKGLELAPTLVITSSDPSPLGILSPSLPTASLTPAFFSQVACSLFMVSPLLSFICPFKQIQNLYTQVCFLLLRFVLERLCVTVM
Procedure, shortened: as §1

[16] = molecular target: T10, ETV2 (Homo sapiens, UniProt O00321 1-342); conditions: protein: recombinant; tags: N-terminal GST; dsDNA, one strand shown
T10 sequence: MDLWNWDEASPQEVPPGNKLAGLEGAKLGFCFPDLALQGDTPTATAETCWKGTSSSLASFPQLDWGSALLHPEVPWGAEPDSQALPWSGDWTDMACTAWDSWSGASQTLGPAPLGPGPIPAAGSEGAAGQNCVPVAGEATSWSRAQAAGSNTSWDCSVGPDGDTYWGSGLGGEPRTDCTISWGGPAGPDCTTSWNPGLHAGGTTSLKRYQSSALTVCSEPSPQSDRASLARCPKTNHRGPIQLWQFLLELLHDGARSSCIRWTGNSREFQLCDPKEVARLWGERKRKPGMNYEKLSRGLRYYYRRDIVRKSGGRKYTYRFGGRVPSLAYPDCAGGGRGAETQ
Procedure, shortened: as §1

[17] = molecular target: T11, ELF3 (Homo sapiens, UniProt P78545 1-371); conditions: protein: recombinant; tags: N-terminal GST; dsDNA, one strand shown
T11 sequence: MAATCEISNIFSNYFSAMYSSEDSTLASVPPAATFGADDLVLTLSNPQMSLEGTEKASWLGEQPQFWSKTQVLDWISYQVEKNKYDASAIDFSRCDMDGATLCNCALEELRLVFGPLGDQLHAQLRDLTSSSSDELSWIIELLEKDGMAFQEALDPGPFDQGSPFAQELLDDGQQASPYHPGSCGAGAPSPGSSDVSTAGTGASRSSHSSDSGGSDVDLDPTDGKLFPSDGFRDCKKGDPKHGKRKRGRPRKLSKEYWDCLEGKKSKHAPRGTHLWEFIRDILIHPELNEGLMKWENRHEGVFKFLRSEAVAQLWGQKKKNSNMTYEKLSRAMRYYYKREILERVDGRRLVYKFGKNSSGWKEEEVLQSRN
Procedure, shortened: as §1

[18] = molecular target: CRX (Homo sapiens, UniProt O43186 1-299); conditions: protein: recombinant; tags: N-terminal GST; dsDNA, one strand shown
CRX, sequence (O43186 whole entry): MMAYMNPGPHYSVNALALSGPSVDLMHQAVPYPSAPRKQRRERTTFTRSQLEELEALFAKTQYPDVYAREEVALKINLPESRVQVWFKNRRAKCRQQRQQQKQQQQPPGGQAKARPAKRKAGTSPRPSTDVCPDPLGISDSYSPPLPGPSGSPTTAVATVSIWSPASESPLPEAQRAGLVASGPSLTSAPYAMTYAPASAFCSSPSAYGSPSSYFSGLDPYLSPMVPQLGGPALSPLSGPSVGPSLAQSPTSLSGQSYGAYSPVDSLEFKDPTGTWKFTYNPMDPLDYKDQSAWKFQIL
Procedure, shortened: as §1

[19] = molecular target: ETV1 (Homo sapiens, UniProt P50549 1-477); conditions: protein: recombinant; tags: N-terminal GST; dsDNA, one strand shown
ETV1, sequence (P50549 whole entry): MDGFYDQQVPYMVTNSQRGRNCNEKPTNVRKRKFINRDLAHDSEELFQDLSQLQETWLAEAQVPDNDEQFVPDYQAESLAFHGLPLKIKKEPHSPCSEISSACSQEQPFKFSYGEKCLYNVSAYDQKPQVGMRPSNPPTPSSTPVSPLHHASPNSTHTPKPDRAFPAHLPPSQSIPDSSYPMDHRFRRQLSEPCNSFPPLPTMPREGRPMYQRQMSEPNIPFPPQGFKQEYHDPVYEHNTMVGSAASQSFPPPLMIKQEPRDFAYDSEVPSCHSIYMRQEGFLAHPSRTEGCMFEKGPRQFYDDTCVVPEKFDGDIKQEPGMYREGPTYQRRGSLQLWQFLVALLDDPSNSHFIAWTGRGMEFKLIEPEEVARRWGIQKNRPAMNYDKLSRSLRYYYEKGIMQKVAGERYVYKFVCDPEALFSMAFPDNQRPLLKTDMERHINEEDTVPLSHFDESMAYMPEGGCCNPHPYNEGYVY
Procedure, shortened: as §1

ATGGTA
binding signal [1]: 1.39 fold enrichment (6-mer frequency, TF over GST control) | binding signal [2]: 1.44 fold enrichment (6-mer frequency, TF over GST control) | binding signal [3]: 1.39 fold enrichment (6-mer frequency, TF over GST control) | binding signal [4]: 1.33 fold enrichment (6-mer frequency, TF over GST control) | binding signal [5]: 1.36 fold enrichment (6-mer frequency, TF over GST control) | binding signal [6]: 1.43 fold enrichment (6-mer frequency, TF over GST control) | binding signal [7]: 1.23 fold enrichment (6-mer frequency, TF over GST control) | binding signal [8]: 1.42 fold enrichment (6-mer frequency, TF over GST control) | binding signal [9]: 1.36 fold enrichment (6-mer frequency, TF over GST control) | binding signal [10]: 1.17 fold enrichment (6-mer frequency, TF over GST control) | binding signal [11]: 1.43 fold enrichment (6-mer frequency, TF over GST control) | binding signal [12]: 1.21 fold enrichment (6-mer frequency, TF over GST control) | binding signal [13]: 1.31 fold enrichment (6-mer frequency, TF over GST control) | binding signal [14]: 1.31 fold enrichment (6-mer frequency, TF over GST control) | binding signal [15]: 1.49 fold enrichment (6-mer frequency, TF over GST control) | binding signal [16]: 1.45 fold enrichment (6-mer frequency, TF over GST control) | binding signal [17]: 1.48 fold enrichment (6-mer frequency, TF over GST control) | binding signal [18]: 1.33 fold enrichment (6-mer frequency, TF over GST control) | binding signal [19]: 1.47 fold enrichment (6-mer frequency, TF over GST control)
